“And” between values parts separate entries of the source, which are not always exact repeats. Identical values can stand only once. Records with an inconclusive call do not appear. A call without a number means that no potency is given here. Where a structure was tested more than once in an assay, its records may differ in their call. The source made the active and inactive calls. Unless noted, the call rests on the fitted dose curve; in most records, active means well fitted curve in the direction sought with a large enough effect; inconclusive means small, poorly fitted or top-dose-only effect, or another doubt; inactive means no such curve, though single readings can be large; an effect the other way counts as inactive or inconclusive.
Assays:
[1] = molecular target: Rap guanine nucleotide exchange factor 3 (Homo sapiens) (UniProt O95398); assay: Confirmatory qHTS for antagonist of cAMP-regulated guanine nucleotide exchange factor 3 (EPAC1) (AID 1645880); conditions: EPAC1 Rap1B-BODIPY-GDP exchange, fluorescence; series mostly up to 115 µM; further: nearly all actives have a fitted effect of over 55% in size
Chain of Rap guanine nucleotide exchange factor 3 (Homo sapiens) (O95398 whole entry, looked up): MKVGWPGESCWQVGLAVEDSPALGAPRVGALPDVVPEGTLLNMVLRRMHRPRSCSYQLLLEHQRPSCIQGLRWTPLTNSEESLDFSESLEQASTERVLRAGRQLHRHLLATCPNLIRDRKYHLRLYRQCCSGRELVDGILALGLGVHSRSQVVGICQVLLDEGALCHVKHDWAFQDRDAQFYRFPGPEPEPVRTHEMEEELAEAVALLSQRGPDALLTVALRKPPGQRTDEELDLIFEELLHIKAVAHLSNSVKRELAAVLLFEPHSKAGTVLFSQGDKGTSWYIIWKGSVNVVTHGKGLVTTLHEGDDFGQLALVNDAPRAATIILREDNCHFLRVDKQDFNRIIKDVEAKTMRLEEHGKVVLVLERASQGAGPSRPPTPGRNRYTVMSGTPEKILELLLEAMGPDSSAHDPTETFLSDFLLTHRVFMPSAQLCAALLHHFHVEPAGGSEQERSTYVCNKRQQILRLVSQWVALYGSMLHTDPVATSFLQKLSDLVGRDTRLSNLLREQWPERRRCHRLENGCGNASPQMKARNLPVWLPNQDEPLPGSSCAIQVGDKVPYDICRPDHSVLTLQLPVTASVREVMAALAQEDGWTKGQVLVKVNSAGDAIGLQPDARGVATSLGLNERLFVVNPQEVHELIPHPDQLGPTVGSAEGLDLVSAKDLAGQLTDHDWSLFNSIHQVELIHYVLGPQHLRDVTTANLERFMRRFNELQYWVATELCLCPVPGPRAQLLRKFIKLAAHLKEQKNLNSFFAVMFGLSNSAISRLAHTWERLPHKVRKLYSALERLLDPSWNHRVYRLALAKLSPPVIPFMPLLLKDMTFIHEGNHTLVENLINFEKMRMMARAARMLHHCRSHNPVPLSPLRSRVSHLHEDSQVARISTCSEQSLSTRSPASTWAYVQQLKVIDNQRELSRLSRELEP
In short: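 Nucleotide exchange uses 100 nM EPAC1, 250 nM RAP1B-BODIPY-GDP and 50 uM GDP, with compounds in a concentration-titration series. After 5 min at room temperature, fluorescence (480 nm ex/540 nm em) is read every 5 min for 30 min. Data are normalized to control ATA and DMSO.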

[2] = molecular target: Rap guanine nucleotide exchange factor 3 (Homo sapiens) (UniProt O95398); assay: Confirmatory qHTS for agonist of cAMP-regulated guanine nucleotide exchange factor 3 (EPAC1) (AID 1645881); conditions: EPAC1 Rap1B BODIPY-GDP exchange fluorescence, 100% = cAMP control response; series mostly up to 154 µM;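 further: EPAC1 catalysed release of BODIPY-GDP from Rap1B seen as fluorescence loss; nearly all actives have a fitted effect of over 75% in size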
[3] = molecular target: Rap guanine nucleotide exchange factor 4 (Homo sapiens) (UniProt Q8WZA2); assay: Confirmatory qHTS for agonist of cAMP-regulated guanine nucleotide exchange factor 4 (EPAC2) (AID 1645884); conditions: EPAC2 GEF activity, Rap1B-BODIPY-GDP fluorescence, percent relative to cAMP agonist control; series mostly up to 154 µM;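 further: nucleotide exchange releases bodipy-GDP from Rap1 and this lowers its fluorescence; nearly all actives have a fitted effect of over 65% in size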
Chain of Rap guanine nucleotide exchange factor 4 (Homo sapiens) (Q8WZA2 whole entry, looked up): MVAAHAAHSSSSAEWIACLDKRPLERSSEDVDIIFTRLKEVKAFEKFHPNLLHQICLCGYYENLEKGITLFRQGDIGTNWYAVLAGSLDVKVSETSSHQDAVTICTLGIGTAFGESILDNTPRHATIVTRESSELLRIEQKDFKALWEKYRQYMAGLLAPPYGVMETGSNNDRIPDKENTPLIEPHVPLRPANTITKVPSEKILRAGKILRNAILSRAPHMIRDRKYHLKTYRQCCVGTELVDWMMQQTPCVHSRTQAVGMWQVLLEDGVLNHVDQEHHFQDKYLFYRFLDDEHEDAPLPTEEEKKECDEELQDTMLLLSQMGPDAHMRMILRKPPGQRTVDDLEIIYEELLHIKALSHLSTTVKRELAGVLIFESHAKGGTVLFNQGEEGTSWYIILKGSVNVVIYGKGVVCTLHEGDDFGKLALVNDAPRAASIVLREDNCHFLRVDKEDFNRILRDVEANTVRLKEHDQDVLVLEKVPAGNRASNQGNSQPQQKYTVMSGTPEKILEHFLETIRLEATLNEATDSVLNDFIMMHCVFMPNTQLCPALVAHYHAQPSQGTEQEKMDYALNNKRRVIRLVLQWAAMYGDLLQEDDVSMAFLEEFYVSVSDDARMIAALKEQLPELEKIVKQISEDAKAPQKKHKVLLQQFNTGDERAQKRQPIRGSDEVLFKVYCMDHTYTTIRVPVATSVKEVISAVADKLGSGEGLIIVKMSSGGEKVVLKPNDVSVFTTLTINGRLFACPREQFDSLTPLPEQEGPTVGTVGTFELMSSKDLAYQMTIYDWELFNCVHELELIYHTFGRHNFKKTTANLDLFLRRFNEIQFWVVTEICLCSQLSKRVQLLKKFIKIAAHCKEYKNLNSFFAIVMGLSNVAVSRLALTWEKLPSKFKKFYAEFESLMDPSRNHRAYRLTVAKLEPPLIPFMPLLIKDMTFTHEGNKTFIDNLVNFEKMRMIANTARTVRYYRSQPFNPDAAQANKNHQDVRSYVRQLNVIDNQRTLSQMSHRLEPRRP

[4] = molecular target: Rap guanine nucleotide exchange factor 4 (Homo sapiens) (UniProt Q8WZA2); assay: Confirmatory qHTS for antagonist of cAMP-regulated guanine nucleotide exchange factor 4 (EPAC2) (AID 1645885); conditions: EPAC2 Rap1B-BODIPY-GDP exchange fluorescence, biochemical; series mostly up to 114 µM; further: nearly all actives have a fitted effect of over 25% in size
[5] = molecular target: Catechol O-methyltransferase (Homo sapiens) (UniProt P21964); assay: Confirmatory Screen for Target Class Profiling of Small Molecule Inhibitors of Methyltransferases (AID 1745852; calls by dose curve; further: potency means the concentration at half of the fitted maximal effect); conditions: MTase-Glo luminescence, SAH detection, recombinant enzyme; measured here: COMT max response; stronger effect = lower value
Chain of Catechol O-methyltransferase (Homo sapiens) (P21964 whole entry, looked up): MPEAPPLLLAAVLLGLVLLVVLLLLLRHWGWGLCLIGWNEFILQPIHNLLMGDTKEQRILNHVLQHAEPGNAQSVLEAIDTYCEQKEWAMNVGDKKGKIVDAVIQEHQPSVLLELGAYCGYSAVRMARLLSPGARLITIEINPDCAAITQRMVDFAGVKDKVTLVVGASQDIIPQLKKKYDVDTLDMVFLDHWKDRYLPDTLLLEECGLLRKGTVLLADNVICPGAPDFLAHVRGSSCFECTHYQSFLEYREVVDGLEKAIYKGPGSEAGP

[6] = molecular target: Guanidinoacetate N-methyltransferase (Homo sapiens) (UniProt Q14353); assay: as above; conditions: MTase-Glo luminescence, SAH detection, recombinant enzyme; activity change, negative = inhibition: at 57.3 µM (top of the series) unless noted
[7] = molecular target: Nicotinamide N-methyltransferase (Homo sapiens) (UniProt P40261); assay: as above; conditions: MTase-Glo luminescence, SAH detection, recombinant enzyme; measured here: NNMT max response; stronger effect = lower value
Chain of Nicotinamide N-methyltransferase (Homo sapiens) (P40261 whole entry, looked up): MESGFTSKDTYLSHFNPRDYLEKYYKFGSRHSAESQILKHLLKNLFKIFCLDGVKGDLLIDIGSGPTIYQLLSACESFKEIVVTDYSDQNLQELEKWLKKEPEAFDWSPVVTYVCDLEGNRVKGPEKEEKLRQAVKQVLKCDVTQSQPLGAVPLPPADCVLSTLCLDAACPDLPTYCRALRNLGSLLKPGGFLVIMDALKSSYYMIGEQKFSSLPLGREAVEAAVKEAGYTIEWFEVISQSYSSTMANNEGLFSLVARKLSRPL

[8] = molecular target: Phenylethanolamine N-methyltransferase (Homo sapiens) (UniProt P11086); assay: as above; conditions: MTase-Glo luminescence, SAH detection, recombinant enzyme; measured here: PNMT max response; stronger effect = lower value
Chain of Phenylethanolamine N-methyltransferase (Homo sapiens) (P11086 whole entry, looked up): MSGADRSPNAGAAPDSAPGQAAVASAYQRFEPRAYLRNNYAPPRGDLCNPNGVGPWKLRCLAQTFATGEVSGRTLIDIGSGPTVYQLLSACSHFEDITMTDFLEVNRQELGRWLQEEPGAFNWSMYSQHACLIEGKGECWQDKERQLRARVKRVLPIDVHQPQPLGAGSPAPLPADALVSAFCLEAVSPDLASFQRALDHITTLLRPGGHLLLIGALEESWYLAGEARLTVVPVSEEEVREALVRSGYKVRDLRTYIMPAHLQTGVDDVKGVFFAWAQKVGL

[9] = Primary qHTS for small molecule stabilizers of the endoplasmic reticulum resident proteome: Secreted ER Calcium Modulated Protein (SERCaMP) assay (AID 1508630); conditions: SH-SY5Y GLuc-SERCaMP (Gaussia luciferase released on ER calcium loss) secretion, thapsigargin, luminescence; series mostly up to 38.4 µM
In short: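 GLuc-SERCaMP-expressing SH-SY5Y cells, pretreated 16 h with compound, are challenged with thapsigargin to empty ER calcium stores; after 4 h, coelenterazine is added directly to the medium and luminescence is imaged.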

[10] = Primary qHTS for inhibitors of nuclear receptor binding SET domain protein 2 (NSD2) in an isogenic RCH-ACV NSD2 p.E1099K mutant (9B) (AID 1645876); conditions: RCH-ACV NSD2 E1099K (9B) viability, CellTiter-Glo, 72 h; series mostly up to 44.9 µM; further: nearly all actives have a fitted effect of over 70% in size; further: potency means the concentration at half of the fitted maximal effect
[11] = Primary qHTS for inhibitors of nuclear receptor binding SET domain protein 2 (NSD2) in an RCH-ACV wild type WT cells (2C) (AID 1645877); conditions: RCH-ACV (leukaemia line) NSD2 WT (2C) viability, CellTiter-Glo, 72 h; series mostly up to 44.9 µM; further: nearly all actives have a fitted effect of over 70% in size; further: potency means the concentration at half of the fitted maximal effect
[12] = NCATS anti-infectives library activity on HEK293 viability as a counter-qHTS vs the C. elegans viability qHTS (AID 1745854); conditions: HEK293 viability counter-screen; series mostly up to 41.8 µM
In short: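 HEK293 cells, 1500 per well, exposed 24 hr at 37C in 5% CO2 to compounds in a 1:5 titration, up to 41.7 uM final. Viability read as CellTiter-Glo luminescence after 10 min at room temperature.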

CC1(C)CCC2=C(O1)c1ccccc1C(=O)C2=O
outcome [1]: inactive | outcome [2]: inactive | outcome [3]: inactive | outcome [4]: inactive | activity [5]: -19.8% | Potency [6]: 9.68 µM (active) | activity [7]: -22.7% | activity [8]: -16.1%

COc1ccc2c(Oc3ccc(NC(=O)c4c(C)n(CC(C)(C)O)n(-c5ccccc5)c4=O)cc3F)ccnc2c1
activity [5]: -4.14% | activity change, negative = inhibition [6]: -3.46% | activity [7]: -7.85% | activity [8]: -1.86%

CNC1CCC(N(Cc2cccc(-c3ccncc3)c2)C(=O)c2sc3c(F)ccc(F)c3c2Cl)CC1 (stereo not given)
Potency [9]: inactive | Potency [10]: 8.33 µM (active) and 8.17 µM (active) | Potency [11]: 7.42 µM (active) and 8.17 µM (active)

CC(C)(C)COc1ccc(-n2cc(C(=O)O)cn2)cc1C#N
Potency [9]: inactive | Potency [10]: inactive | Potency [11]: inactive

COc1ccc(-n2c(C)c([N+](=O)[O-])c3ccc(O)cc32)cc1
Potency [9]: inactive | Potency [10]: inactive | Potency [11]: inactive

CN(C)Cc1ccc(-c2nc3cccc4c3n2CCNC4=O)cc1
Potency [9]: inactive | Potency [10]: 11.8 µM (active) | Potency [11]: 7.42 µM (active)

c1cc(-c2sc(-c3ccncc3)c(-c3ccncc3)c2-c2ccncc2)ccn1
Potency [9]: inactive | Potency [10]: inactive | Potency [11]: inactive

CC(C)[C@H](CO)Nc1nc(Nc2ccc(C(=O)O)c(Cl)c2)c2ncn(C(C)C)c2n1
Potency [9]: inactive | Potency [10]: inactive | Potency [11]: inactive

NC(CO)(CO)CCc1ccc(Sc2cccc(OCc3ccccc3)c2)cc1Cl
Potency [9]: inactive | Potency [10]: 7.42 µM (active) | Potency [11]: 7.42 µM (active)

Cc1ccccc1C(C(=O)NC1CCCCC1)N(C(=O)Cn1ccnc1C)c1cccc(F)c1 (stereo not given)
Potency [9]: inactive | Potency [10]: inactive | Potency [11]: inactive

CC(C)n1cnc2c(NCCCCCCNC(=O)OC(C)(C)C)nc(NCCO)nc21
Potency [9]: inactive | Potency [10]: 14.8 µM (active) | Potency [11]: 16.6 µM (active)

C=C1C(=O)OC(CCCCCCCC)C1C(=O)O (stereo not given)
Potency [9]: inactive | Potency [10]: inactive | Potency [11]: inactive

O=c1cc(-c2cccc3c2Sc2ccccc2S3)oc(N2CCOCC2)c1
Potency [9]: inactive | Potency [10]: 11.6 µM (active) and 14.8 µM (active) | Potency [11]: 11.6 µM (active) and 11.8 µM (active)

CC(=O)Nc1ccc([C@H](C)C(=O)Nc2ncc(C(C)C)s2)cc1
Potency [9]: inactive | Potency [10]: 2.63 µM (active) | Potency [11]: 2.35 µM (active)

O=C(O)c1ccccc1C(=O)Nc1ccc(-c2ccccc2)cc1
Potency [9]: inactive | Potency [10]: inactive | Potency [11]: inactive

COc1cc(N2CCC(N3CCN(C)CC3)CC2)ccc1Nc1ncc(Cl)c(Nc2ccccc2S(=O)(=O)C(C)C)n1
Potency [9]: inactive | Potency [10]: 1.29 µM (active) and 3.72 µM (active) | Potency [11]: 649 nM (active) and 1.48 µM (active) | activity [5]: -29.5% | Potency [6]: 27.1 µM (active) | activity [7]: -19% | activity [8]: -27.6%

CC1(C)CCC(CN2CCN(c3ccc(C(=O)NS(=O)(=O)c4ccc(NCC5CCOCC5)c([N+](=O)[O-])c4)c(Oc4cnc5[nH]ccc5c4)c3)CC2)=C(c2ccc(Cl)cc2)C1
Potency [9]: inactive | Potency [10]: 11.2 µM (active) and inactive | activity [5]: -3.58% | activity change, negative = inhibition [6]: 1.26% [at 29.8 µM] | activity [7]: -11.4% | activity [8]: -21.8%

N[C@@]1(C(=O)O)CS(=O)(=O)[C@H]2[C@H](C(=O)O)[C@H]21
Potency [9]: inactive | Potency [10]: inactive | Potency [11]: inactive

O=c1c(O)c(-c2ccc(O)cc2)oc2cc(O)cc(O)c12
Potency [9]: inactive | Potency [10]: 23.5 µM (active)

Nc1ncnc2ccccc12
Potency [9]: inactive | Potency [10]: inactive | Potency [11]: inactive

O=C(N[C@@H](c1ccccc1)[C@@H]1CCCCN1)c1cccc(C(F)(F)F)c1Cl
Potency [9]: inactive | Potency [10]: 18.6 µM (active)

NS(=O)(=O)c1ccc(NC2=CC(=O)c3ccccc3C2=O)cc1
Potency [9]: inactive | Potency [10]: inactive | Potency [11]: inactive

O=c1cc(N2CCOCC2)oc2c(-c3cccc4c3sc3ccccc34)cccc12
Potency [9]: inactive | Potency [10]: 3.32 µM (active) | Potency [11]: 2.63 µM (active)

CO[C@H]1C(=O)[C@]2(C)[C@@H](OC)C[C@H]3OC[C@@]3(OC(C)=O)[C@H]2[C@H](OC(=O)c2ccccc2)[C@]2(O)C[C@H](OC(=O)[C@H](O)[C@@H](NC(=O)OC(C)(C)C)c3ccccc3)C(C)=C1C2(C)C
Potency [9]: inactive | Potency [10]: 0.003 µM (active) | Potency [11]: 0.0026 µM (active)

CCOC(CN1C(=O)[C@](CC(=O)Nc2ccc(C)cc2)(NC(=O)Nc2ccc(C)cc2)c2ccccc21)OCC
Potency [9]: inactive | Potency [10]: 10.5 µM (active) | Potency [11]: 6.61 µM (active)

CCCCCN(C)CCC(O)(P(=O)(O)O)P(=O)(O)O
Potency [9]: inactive | outcome [10]: inactive [at 4.96 µM] | activity change, negative = cell killing [11]: 7.25% [at 4.96 µM] (inactive) | activity change, negative = cytotoxicity [12]: -3.04% [at 3.71 µM] (inactive)
